PubChem BioAssay AID504546 (Broad Institute, 2011)
Inconclusive results are not listed. A number with no mark means an inactive call.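 Rule for the calls: active = every repeat run fits a falling-signal curve with half-maximal potency within ten times top tested dose; inconclusive = runs disagree, or flat moderate drop, or poor fit; inactive = every run inactive, including signal moving upward.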

assay: inhibition of ADP-Glo detection reagents, dose response, artefact control for CDK5 inhibitor project, biochemical, luminescence, cherry-picked samples, set 2 (AID 504546); settings: ADP-Glo detection reagent counter screen, 5 uM ADP; series mostly up to 30 µM; activity change, negative = inhibition: at the top concentration;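 note: 0% = DMSO wells and -100% = wells lacking ADP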

Compared with `Cc1ccc2nc(NCc3ccccc3)c(C#N)cc2c1`, `Cc1nc(Nc2ccccc2)sc1C(=O)c1ccccc1` is lower in “activity change, negative = inhibition” value: 16.2% for the first, 1.1% for the second.

First: CC(C)C[C@H](CO)Nc1nc(N(C)c2cccc(Cl)c2)c2ncn(C(C)C)c2n1
Second: CC(C)n1cnc2c(N(C)c3cccc(Cl)c3)nc(N(CCO)CCO)nc21
The “activity change, negative = inhibition” value of the first is higher: 14.8% for the first, 12.7% for the second.

Going from `Cc1ccc(Nc2nc(NCCO)nc3c2cnn3C)cc1Cl` to `CCNc1nc(Nc2ccc(C)c(Cl)c2)c2cnn(C)c2n1`, the “activity change, negative = inhibition” value rises from -8.75% to 13.5%.

Compared with `NC(=S)N/N=C/c1c(O)c(Br)cc2oc3c(c12)CCCC3`, `NC(=O)N/N=C/c1c(O)ccc2oc3c(c12)CCCC3` is lower in “activity change, negative = inhibition” value: 3.71% for the first, -5.29% for the second.

First: COc1cc(OC)cc(C(=O)N2CCN(c3ccccn3)CC2)c1
Second: COc1ccc(C(=O)N2CCN(c3ccccn3)CC2)cc1
The “activity change, negative = inhibition” value of the first is lower: 1.89% for the first, 10.2% for the second.

First: COc1ccc2nc3c(cc2c1)c(NC(=O)c1cccs1)nn3CC(C)C
Second: COc1ccc2nc3c(cc2c1)c(NC(=O)C1CCCO1)nn3CC(C)C (stereo not given)
The “activity change, negative = inhibition” value of the first is lower: -13% for the first, 16.2% for the second.

First: COc1ccc2ccc3ccc(OC)c(OC(C)=O)c3c2c1
Second: COc1ccc(S(=O)(=O)Nc2c(C(=O)O)[nH]c3ccc(OC)cc23)c(OC)c1
The “activity change, negative = inhibition” value of the first is lower: 4.29% for the first, 14.8% for the second.

First: Oc1cccc(C=NNc2ccccn2)c1
Second: Clc1cncc(Cl)c1N/N=C/c1ccccc1
The “activity change, negative = inhibition” value of the first is higher: 12.7% for the first, 3.75% for the second.

Going from `CCC(C)Oc1cc(-c2ccnc(Nc3cccc(Cl)c3)n2)ccn1` (stereo not given) to `CC(C)n1cnc2c(Nc3ccc(C(=O)O)cc3)nc(Cl)nc21`, the “activity change, negative = inhibition” value falls from 7.1% to 5.34%.

Compared with `Cc1cc(C)c2nc(C(F)(F)F)c(C#N)c(N)c2c1`, `Cc1ccc2[nH]c(C(F)(F)F)cc(=O)c2c1` is higher in “activity change, negative = inhibition” value: 0.162% for the first, 14.9% for the second.

Compared with `CC(C)[C@H](CO)Nc1nc(Nc2ccc(Cl)c(C(=O)O)c2)c2ncn(C(C)C)c2n1`, `CCc1c(Nc2ccccc2Cl)nc(N)[nH]c1=O` is lower in “activity change, negative = inhibition” value: 3.05% for the first, -6.75% for the second.

Compared with `Clc1cnc(N/N=C/c2ccncc2)c(Cl)c1`, `Clc1ccc(N/N=C/c2ccncc2)cc1Cl` is lower in “activity change, negative = inhibition” value: -11.8% for the first, -12.5% for the second.

First: O=C1NCCCc2c1oc1ccc(O)cc21
Second: COc1ccc2oc(C(=O)NCCC(C)C)c(C)c2c1
The “activity change, negative = inhibition” value of the first is higher: 16.1% for the first, 13.2% for the second.

First: S=C(c1ccc(OCc2ccccc2)cc1)N1CCCC1
Second: O=C1Nc2cc(C(=O)N3CCC(N4CCCCC4)CC3)ccc2S/C1=C\c1ccccc1
The “activity change, negative = inhibition” value of the first is higher: 1.64% for the first, -9.15% for the second.

Going from `CCCc1cc(-c2[nH]ncc2-c2ccc(C(=O)OCC)o2)c(O)cc1O` to `O=[N+]([O-])c1ccc2c(c1)/C(=N\O)c1ccccc1-2`, the “activity change, negative = inhibition” value falls from 3.88% to -10.3%.

Compared with `O=C(O)CCC(=O)NCCn1c(-c2ccccc2)csc1=Nc1ccccc1`, `CNS(=O)(=O)c1ccc2c3c(cccc13)C(=O)N2` is higher in “activity change, negative = inhibition” value: -3.75% for the first, 16.5% for the second.

Going from `Cc1cc(-c2nsc(=O)o2)c(S(C)(=O)=O)s1` to `COc1cc(/C=N/Nc2ccc(C(F)(F)F)cn2)ccc1O`, the “activity change, negative = inhibition” value falls from 2.16% to -6.89%.

With `Oc1ccc(/C=N/Nc2nccnc2Cl)c(O)c1` the “activity change, negative = inhibition” value was -6.66%.
